According to PubChem BioAssay AID1159580 (chemical genetic matrix, 2015):
“And” between values parts separate entries of the source, which are not always exact repeats. Identical values can stand only once. Among all 5,500 compounds or so, about 2,000 (36%) were called active. Another 18% or so got no clear call; they are omitted. Rule as the data show it: active = normalized growth mostly below about 0.91 (no sharp cut-off); inconclusive = no clear call, values can overlap the other calls; inactive = mostly above about 0.92. Some of the results follow.

Assay: chemical genetic growth profiling, strain panel (AID 1159580);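 also: tested at 20 µM; growth read once vehicle control cultures reached saturation at 30 °C; 1 = growth at the plate median or of vehicle wells; lower values mean less growth of the strain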
Conditions: S. cerevisiae deletion strains, growth OD

Measured: normalized growth

NC[C@H]1O[C@H](O[C@H]2[C@H](O)[C@@H](O[C@H]3O[C@H](CO)[C@@H](O)[C@H](N)[C@H]3O)[C@H](N)C[C@@H]2N)[C@H](N)[C@@H](O)[C@@H]1O
inactive: locus YAL021C, strain ccr4, active compounds read low 0.999 | locus YAL026C, strain drs2, active compounds read low 0.992 | locus YAL030W, strain snc1, active compounds read low 0.996 | locus YBL061C, strain skt5, active compounds read low 0.992 | locus YBR009C, strain hhf1, active compounds read low 1.03 | locus YBR021W, strain FUR4, active compounds read low 0.902 | locus YBR023C, strain chs3, active compounds read low 1 | locus YBR171W, strain sec66, active compounds read low 0.989 | locus YBR229C, strain ROT2, active compounds read low 0.995 | locus YBR231C, strain swc5, active compounds read low 0.997 | locus YBR279W, strain paf1, active compounds read low 0.993 | locus YCL011C, strain gbp2, active compounds read low 0.998 | locus YCL016C, strain dcc1, active compounds read low 1.01 | locus YCL029C, strain bik1, active compounds read low 0.977 | locus YCL061C, strain MRC1, active compounds read low 0.993 | locus YCL069W, strain vba3, active compounds read low 0.989 | locus YCR088W, strain abp1, active compounds read low 0.992 | locus YDL005C, strain med2, active compounds read low 0.992 | locus YDL035C, strain GPR1, active compounds read low 0.99 | locus YDL040C, strain nat1, active compounds read low 0.997 | locus YDL074C, strain BRE1, active compounds read low 0.955 | locus YDL101C, strain DUN1, active compounds read low 0.991 | locus YDL185W, strain tfp1, active compounds read low 0.95 | locus YDL192W, strain arf1, active compounds read low 1 | locus YDR001C, strain nth1, active compounds read low 0.989 | locus YDR069C, strain doa4, active compounds read low 0.99 | locus YDR101C, strain arx1, active compounds read low 0.943 | locus YDR137W, strain rgp1, active compounds read low 1.01 | locus YDR150W, strain NUM1, active compounds read low 0.98 | locus YDR159W, strain sac3, active compounds read low 0.983 | locus YDR162C, strain NBP2, active compounds read low 1.01 | locus YDR195W, strain ref2 0.937 | locus YDR297W, strain sur2, active compounds read low 0.986 | locus YDR318W, strain mcm21, active compounds read low 1 | locus YDR334W, strain swr1, active compounds read low 0.985 | locus YDR335W, strain msn5, active compounds read low 0.994 | locus YDR388W, active compounds read low 0.98 | locus YDR392W, strain spt3, active compounds read low 1.04 | locus YDR502C, strain sam2, active compounds read low 1.01 | locus YEL003W, strain gim4, active compounds read low 0.991 | locus YEL037C, strain rad23, active compounds read low 1 | locus YEL061C, strain CIN8 (second series), active compounds read low 0.982 | locus YEL061C, strain CIN8, active compounds read low 0.996 | locus YER015W, strain faa2, active compounds read low 1 | locus YER016W, strain bim1, active compounds read low 0.988 | locus YER110C, active compounds read low 0.957 | locus YER111C, strain swi4, active compounds read low 0.998 | locus YER155C, strain BEM2 (second series), active compounds read low 0.993 | locus YER155C, strain BEM2, active compounds read low 0.994 | locus YER167W, strain BCK2, active compounds read low 1 | locus YFR010W, strain ubp6, active compounds read low 0.987 | locus YGL078C, strain dbp3, active compounds read low 0.99 | locus YGL086W, strain mad1, active compounds read low 0.952 | locus YGL167C, strain pmr1, active compounds read low 1 | locus YGL173C, strain kem1, active compounds read low 0.99 | locus YGL227W, strain vid30, active compounds read low 0.984 | locus YGL240W, strain doc1, active compounds read low 0.985 | locus YGL248W, strain PDE1, active compounds read low 1.02 | locus YGL253W, strain hxk2, active compounds read low 0.993 | locus YGR078C, strain PAC10, active compounds read low 1.01 | locus YGR135W, strain pre9, active compounds read low 1.01 | locus YGR252W, strain gcn5, active compounds read low 1.18 | locus YHR013C, strain ard1, active compounds read low 1 | locus YHR027C, strain rpn1, active compounds read low 0.989 | locus YHR030C, strain SLT2, active compounds read low 0.978 and 1.08 | locus YHR079C, strain IRE1 (second series), active compounds read low 0.974 | locus YHR079C, strain IRE1, active compounds read low 1.07 | locus YHR094C, strain hxt1, active compounds read low 0.992 | locus YHR129C, strain ARP1, active compounds read low 0.997 | locus YHR142W, strain chs7, active compounds read low 0.991 | locus YHR200W, strain rpn10, active compounds read low 0.98 | locus YIL066C, strain RNR3, active compounds read low 0.99 | locus YIL073C, strain SPO22, active compounds read low 0.915 | locus YIL125W, strain kgd1, active compounds read low 0.974 | locus YIR030C, strain dcg1, active compounds read low 1 | locus YJL092W, strain hpr5, active compounds read low 0.986 | locus YJL095W, strain BCK1 (second series), active compounds read low 0.994 | locus YJL095W, strain BCK1, active compounds read low 1.04 and 1.07 | locus YJL115W, strain asf1, active compounds read low 0.988 | locus YJL129C, strain trk1, active compounds read low 0.988 | locus YJL134W, strain LCB3, active compounds read low 0.976 | locus YJL154C, strain vps35, active compounds read low 0.994 | locus YJL164C, strain tpk1, active compounds read low 1 | locus YJL166W, strain qcr8, active compounds read low 0.996 | locus YJL168C, strain set2, active compounds read low 0.984 | locus YJL187C, strain SWE1 (second series), active compounds read low 1.01 | locus YJR043C, strain POL32, active compounds read low 1.01 | locus YJR066W, strain TOR1, active compounds read low 1.02 | locus YKL009W, strain mrt4, active compounds read low 0.97 | locus YKL068W, active compounds read low 0.966 | locus YKL085W, strain MDH1 (second series), active compounds read low 0.993 | locus YKL085W, strain MDH1, active compounds read low 0.993 | locus YKL160W, strain elf1, active compounds read low 0.994 | locus YKR001C, strain vps1, active compounds read low 0.986 | locus YKR026C, strain gcn3, active compounds read low 0.984 | locus YKR091W, strain srl3, active compounds read low 0.983 | locus YLL001W, strain dnm1, active compounds read low 0.988 | locus YLL026W, active compounds read low 1 | locus YLL041C, strain sdh2, active compounds read low 1.01 | locus YLR027C, strain aat2, active compounds read low 0.999 | locus YLR039C, strain RIC1, active compounds read low 1.01 | locus YLR058C, strain SHM2, active compounds read low 0.999 | locus YLR102C, strain apc9, active compounds read low 0.973 | locus YLR113W, strain HOG1, active compounds read low 1.04 | locus YLR221C, strain rsa3, active compounds read low 0.997 | locus YLR258W, strain gsy2, active compounds read low 0.995 | locus YLR262C, strain YPT6 (second series), active compounds read low 1.02 | locus YLR262C, strain YPT6, active compounds read low 0.984 | locus YLR268W, strain sec22, active compounds read low 0.959 | locus YLR320W, strain mms22, active compounds read low 1 | locus YLR330W, strain CHS5, active compounds read low 0.984 | locus YLR342W, strain FKS1 (second series), active compounds read low 0.999 | locus YLR342W, strain FKS1, active compounds read low 0.988 | locus YLR357W, strain rsc2, active compounds read low 0.992 | locus YLR370C, strain arc18, active compounds read low 1.02 | locus YLR371W, strain rom2, active compounds read low 0.996 | locus YLR384C, strain iki3, active compounds read low 1.01 | locus YLR418C, strain cdc73, active compounds read low 1.06 | locus YML016C, strain PPZ1, active compounds read low 0.992 | locus YML032C, strain rad52, active compounds read low 1.04 | locus YML120C, strain ndi1, active compounds read low 0.994 | locus YML124C, strain tub3, active compounds read low 0.991 | locus YMR058W, strain fet3, active compounds read low 0.997 | locus YMR078C, strain ctf18, active compounds read low 1.01 | locus YMR125W, strain sto1, active compounds read low 1.01 | locus YMR129W, active compounds read low 0.99 | locus YMR205C, strain PFK2, active compounds read low 1 | locus YMR223W, strain ubp8, active compounds read low 1.02 | locus YMR231W, strain pep5, active compounds read low 0.997 | locus YMR263W, strain SAP30, active compounds read low 0.992 | locus YMR307W, strain GAS1, active compounds read low 1.16 | locus YNL067W, strain RPL9B, active compounds read low 1.01 | locus YNL071W, strain lat1, active compounds read low 0.998 | locus YNL183C, strain NPR1, active compounds read low 1.02 | locus YNL209W, strain ssb2, active compounds read low 0.992 | locus YNL233W, strain BNI4, active compounds read low 1.01 | locus YNL248C, strain rpa49, active compounds read low 1 | locus YNL250W, strain rad50, active compounds read low 0.96 | locus YNL271C, strain bni1, active compounds read low 0.997 | locus YNL298W, strain CLA4, active compounds read low 0.984 | locus YNL307C, strain MCK1, active compounds read low 0.981 | locus YNL322C, strain KRE1 (second series), active compounds read low 1 | locus YNR049C, strain mso1, active compounds read low 1.02 | locus YNR052C, strain pop2, active compounds read low 1 | locus YOL012C, strain htz1 1.19 | locus YOL147C, strain pex11, active compounds read low 0.989 | locus YOR001W, strain rrp6, active compounds read low 1.01 | locus YOR061W, strain CKA2, active compounds read low 1 | locus YOR069W, strain VPS5, active compounds read low 0.986 | locus YOR070C, strain gyp1, active compounds read low 1.01 | locus YOR080W, strain dia2, active compounds read low 1 | locus YOR083W, strain WHI5, active compounds read low 1.01 | locus YOR106W, strain vam3, active compounds read low 1.02 | locus YOR136W, strain idh2, active compounds read low 0.972 | locus YOR184W, strain ser1, active compounds read low 0.972 | locus YOR231W, strain MKK1, active compounds read low 1.04 | locus YOR265W, strain rbl2, active compounds read low 1 | locus YOR270C, strain vph1, active compounds read low 0.968 | locus YOR290C, strain snf2, active compounds read low 1 | locus YOR316C, strain cot1, active compounds read low 0.978 | locus YPL051W, strain arl3, active compounds read low 1 | locus YPL055C, strain LGE1, active compounds read low 1.01 | locus YPL078C, strain atp4, active compounds read low 1.02 | locus YPL106C, strain sse1, active compounds read low 1.01 | locus YPL240C, strain hsp82, active compounds read low 0.988 | locus YPL256C, strain CLN2, active compounds read low 1.08 | locus YPR119W, strain clb2, active compounds read low 0.993 | locus YPR141C, strain kar3, active compounds read low 0.982 | locus YPR163C, strain tif3, active compounds read low 0.998 | locus YPR167C, strain met16, active compounds read low 0.991 | strain wtn01, active compounds read low 0.948
